In the library only some 2.4% were active in any assay of this set; here they are far more common.
D2 antagonist – antagonizes the human D2 dopamine receptor. P14416. HEK293 TREx D2 cells, calcium flux, dopamine EC80. inhibition, % at 10 µM. 2% of 340,000 active. AID 485344; in the data active = inhibition above about 30%; inactive = below that, where a call was filed; also: 0% is about no effect
Target sequence (P14416 whole entry, looked up): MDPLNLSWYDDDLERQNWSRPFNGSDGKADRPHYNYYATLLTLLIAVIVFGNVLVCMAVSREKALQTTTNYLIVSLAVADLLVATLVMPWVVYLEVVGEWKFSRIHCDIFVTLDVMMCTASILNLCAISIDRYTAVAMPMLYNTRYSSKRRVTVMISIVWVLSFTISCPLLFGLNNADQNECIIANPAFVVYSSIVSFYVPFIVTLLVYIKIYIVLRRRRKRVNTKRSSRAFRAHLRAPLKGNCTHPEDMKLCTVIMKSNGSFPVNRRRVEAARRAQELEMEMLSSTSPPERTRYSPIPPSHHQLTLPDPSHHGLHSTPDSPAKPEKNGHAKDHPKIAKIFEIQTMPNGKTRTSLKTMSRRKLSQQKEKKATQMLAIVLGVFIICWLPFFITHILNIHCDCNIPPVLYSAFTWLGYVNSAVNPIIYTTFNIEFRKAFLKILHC
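Overnight-induced (tetracycline, 30 C) HEK293 T-REx cells carrying force-coupled D2 receive a no-wash calcium dye, then compound, then EC80 dopamine at 180 s; signals are read kinetically throughout.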
D2 ag-1 – human D2 receptor agonism in beta-arrestin assay | P14416 | DiscoveRx PathHunter D2 beta-arrestin, luminescence, 90 min; 100% = 57 uM dopamine signal | activation, % (test concentration not listed) | 0.084% of 360,000 active | AID 624465; in the data active = activation above about 40%; inconclusive = between about 15% and that limit
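DiscoveRx PathHunter D2 beta-arrestin cells (2,100/well) attached overnight, then compound-stimulated 90 min at 37 C in HBSS/10 mM HEPES/0.1% Tween-20 buffer; beta-galactosidase complementation read by luminescence after 1 h at ambient temperature. Dopamine 57 uM final (EC100) as control.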
D2 PAM-1 – positive allosteric modulators of human D2 dopamine receptor | DiscoveRx D2 beta-arrestin cells, luminescence, 90 min; 100% = 57 uM dopamine signal | potentiation, % (test concentration not listed) | AID 624464 | 0.23% of 360,000 active | P14416; in the data active = potentiation above about 50%; inconclusive = mostly about 30% to 49%
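PathHunter D2 cells, attached overnight at 37 deg C, received compound in DMSO plus dopamine at EC20 (50 nM final) for 90 min at 37 deg C. Beta-arrestin recruitment was read as luminescence after 1 h with detection reagent at ambient temperature.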
D2 PAM-2 – positive allosteric modulators of human D2 dopamine receptor; P14416; HEK293 T-REx D2, calcium flux, EC20 dopamine potentiation; potentiation, % at 10 µM; 0.34% of 340,000 active; AID 485347;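 active = potentiation over 3 SD above the plate norm, cut at about 30% in these data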; also: 0% is about no effect
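Primary screen. Calcium kinetics in induced HEK293 T-REx D2 cells: compound pre-addition 180 s, EC20 dopamine, 180 s more.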
D2 ag-2 – activates the human D2 dopamine receptor. P14416. HEK293 T-REx D2 cells, calcium flux agonist mode. activation, % at 2 µM. 0.53% of 340,000 active;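 active = activation over 3 SD above normal in the single-dose calcium agonist read, cut at about 30% in these data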; also: 0% is about no effect
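Tetracycline-induced HEK293 Trex cells with D2 receptor force-coupled to calcium signaling, plated overnight at 30 C and loaded with no-wash calcium dye. Calcium flux read kinetically for 180 s after compound addition; responses flag agonists.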
D3 arrestin ag – D3 receptor agonism confirmed, beta-arrestin readout; AID 720506; DiscoveRx D3 beta-arrestin cells, luminescence, 90 min; Potency, µM (titrated, usually from 76.9 µM), for the others: at the top dose activation, hits mostly activators; 4% of 2,300 active; shares compounds with D2 ag-2;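 also: potency is read from the fitted curve at half-maximal effect; 100% = dopamine control response; nearly all actives have a fitted effect of over 70% in size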
D2 ag-3 – D2 receptor agonism, beta-arrestin counterscreen; shares compounds with D2 ag-2; DiscoveRx PathHunter D2 beta-arrestin, luminescence, 90 min; response scale: percent relative to full dopamine signal; Potency, µM (top dose mostly 76.9 µM), for the others: top-dose activation, hits mostly activators; 5.9% of 2,300 active; also: potency is read from the fitted curve at half-maximal effect; % of control where 0% means no effect; nearly all actives have a fitted effect of over 70% in size
* hit, by the source's call; ? = inconclusive; / = no result shown. Unless noted, calls follow the shape of the dose curve; as a rule, active = well fitted activation curve with a large enough effect; inconclusive = small, poorly fitted or top-dose-only effect; inactive = flat fitted curve, though single readings scatter.

SMILES | D2 antagonist | D2 ag-1 | D2 PAM-1 | D2 PAM-2 | D2 ag-2 | D3 arrestin ag | D2 ag-3
COCCCNC(=O)c1c(NC(=O)Cc2coc3c(C)c(C)ccc23)sc2c1CCCC2 | / | / | / | 8 | -1 | / | /
CC1CCCC(NC(=O)COC(=O)c2ccc3ncsc3c2)C1C (stereo not drawn) | / | -1 | -4 | / | / | -2% | 4%
Cc1cc(O)c(CN2CCN(c3ccc(F)cc3)CC2)c2oc(=O)cc(C)c12 | / | / | / | 4 | / | / | /
COc1ccc2sc(-c3ccccc3OC)c(-c3ccc(OC)c(F)c3)c2c1 | 3 | -1 | -6 | -34 | 48* | -6% | -2%
COc1ccc(/C=C/C(=O)O/N=C(\N)c2cccnc2)cc1OC | -6 | 6 | 16 | -3 | -2 | / | /
O=C(CCN1CCN(c2ccccc2F)CC1)Nc1ccc(F)cc1 | 88* | 3 | -75 | -16 | 14 | ? | 7%
COc1ccc(CN2CCN(c3ncccn3)CC2)c(OC)c1 | 69* | 45* | 16 | -5 | 56* | ? | ?
CC1Cc2ccccc2N1C(=O)COC(=O)c1ccco1 (stereo not drawn) | / | 1 | -10 | / | / | / | /
O=C(C1CCCN(S(=O)(=O)c2cccc3cccnc23)C1)N1CCN(c2ccccc2F)CC1 (stereo not drawn) | 37* | 0 | 2 | -11 | 27 | -6% | ?
COc1ccc(Br)cc1CNC(=O)c1cc(=O)[nH]c2ccc(S(=O)(=O)N3CCCCC3)cc12 | / | / | / | -14 | -1 | / | /
COc1ccccc1C(=O)Nc1cccc(C(=O)OCc2cc(=O)n3cc(C)sc3n2)c1 | / | / | / | 1 | 1 | / | /
Cc1c(C)c2ccc(OC(C)C(=O)N3C[C@H]4C[C@@H](C3)c3cccc(=O)n3C4)c(C)c2oc1=O (stereo partly drawn) | 15 | -7 | -20 | -5 | 0 | / | /
COc1ccc(Cl)cc1S(=O)(=O)N1CCN(Cc2ccc3c(c2)OCO3)CC1 | -1 | -1 | -6 | -7 | 0 | / | /
COc1ccccc1OC(=O)CCN1c2ccccc2Sc2ccccc21 | -3 | 2 | 7 | 1 | -1 | / | /
Cc1ccc(CN(C(=O)c2cccs2)C2CCS(=O)(=O)C2)cc1 (stereo not drawn) | 1 | -1 | -2 | 4 | 0 | / | /
COc1ccccc1NC(=O)CSc1nc2c(oc3ccccc32)c(=O)n1-c1ccc(C)cc1 | / | / | / | 12 | 0 | / | /
CC(C)(C)c1ccc(C(=O)N2CCN(CCNC(=O)C(=O)NCc3ccc(Cl)cc3)CC2)cc1 | 27 | -2 | 5 | 4 | 0 | 2% | 15%
CCN(c1ccc(Cl)cc1)S(=O)(=O)c1nnc(NC(=O)c2ccccc2C)s1 | / | / | / | 3 | 2 | / | /
O=S(=O)(c1ccc(OCC(O)CN2CCN(c3ccccc3)CC2)cc1)N1CCOCC1 (stereo not drawn) | 96* | 44* | 13 | -23 | 85* | ? | 7.1µM*
CC(C)Oc1ccc(CNC(=O)c2sc3ncccc3c2-n2cccc2)cc1 | / | / | / | -6 | -1 | / | /
O=C(NCCc1ccccc1)c1coc(=O)c(Br)c1 | 13 | 2 | 2 | 0 | 39* | 4% | 14%
COc1ccc(Cc2nnc(Nc3ccc(Cl)cc3)[nH]c2=O)cc1 | -4 | 4 | 0 | -1 | -1 | / | /
COc1ccc(CN(C(=O)/C=C/C(=O)c2ccc(OC)cc2O)C(C(=O)NC2CCCCC2)c2ccncc2)cc1 (stereo not drawn) | 1 | 0 | -2 | -27 | 35* | -9% | -4%
O=C(Cc1ccccc1)NNC(=S)Nc1ccc(Cl)cc1 | 5 | -7 | -19 | -20 | 44* | 1% | -4%
COc1ccc2c(Sc3ccccc3)c(C(=O)NCCCN3CCCCC3)[nH]c2c1 | / | / | / | -21 | 0 | / | /
